# About 2,700 (4%) of roughly 68,000 compounds showed an effect of 50% or more. Only a selection was taken, and strong results are over-represented in it overall.
# System: Plasmodium berghei
# Assay: Screen against P. berghei liver stage (PbLuc), transformed with Luciferase, at 2uM
# Format: functional, HepG2
# Settings: tested at 2 uM
row,SMILES,INHIBITION
1,CCn1c(C)nnc1CN(C)C1CCN(Cc2c(C)noc2C)C1 (stereo not drawn),4.72%
2,COc1ccc(CN2CCC3(CC2)CCN(CC2CC2)C3=O)cc1,-0.64%
3,Cc1ccc(NC(=O)N2CCOC(C(N)=O)C2)cc1C(F)(F)F (stereo not drawn),33.11%
4,O=C(Cc1csc(-c2ccoc2)n1)NCCCN1CCCCC1,6.85%
5,C1CCC(c2nn3c(C4CCCO4)nnc3s2)C1 (stereo not drawn),79.8%
6,Cc1cc(-c2cnc(N3CCCC(C)C3)nc2-c2cccnc2C)on1 (stereo not drawn),-39.75%
7,CS(=O)(=O)NCCNC(=O)Cc1ccc(Br)s1,12.55%
8,Cc1ccc(CNC(=O)CN2CCN(CC(O)C3CC3)CC2)cc1 (stereo not drawn),-10.6%
9,Cc1cccc(-n2nc(CC(C)C)nc2CS(C)(=O)=O)c1,3.92%
10,CN(C)c1nc(NCCc2cnccn2)ncc1F,44.19%
11,COC(=O)c1cccc(C(=O)N2CCN(c3cc(Cl)ccc3C)CC2)n1,18.76%
12,COc1ccc(C)cc1CN1CCN(Cc2nccn2C)CC1,50.61%
13,Cc1ccc(NC(=O)CN2CCOCC2)c(F)c1,-1.29%
14,O=c1c(=CS(=O)(=O)Nc2ccccc2)[nH]c(=O)n2cccc12,53.68%
15,O=C(CCN1CCCCO1)N1CCC(CO)(CCc2ccccc2)CC1,12.56%
16,CCOCCCC(=O)Nc1cccnc1-n1ccnc1C,-12.09%
17,COc1cc(-c2n[nH]c(CC#N)n2)cc(OC)c1OC,16.72%
18,O=C(CCN1CCCCO1)NCc1cn2c(n1)SCC2,21.36%
19,COc1ccc(C)cc1CN1CCCC1c1noc(C2CC2)n1 (stereo not drawn),-14.17%
20,COC(C)C(=O)NS(=O)(=O)c1ccc(F)c(C(F)(F)F)c1 (stereo not drawn),35.7%
21,Cc1ccc(-c2c[nH]c([C@@H]3COCCN3Cc3cccnc3)n2)cc1,3.84%
22,CNS(=O)(=O)c1cccc(C(C)NCc2ccccc2)c1 (stereo not drawn),12.75%
23,CCCS(=O)(=O)N1CCC2(CC1)CN(c1ccccn1)CCO2,72.41%
24,Cc1cncc(Oc2ccc(CN)cc2)n1,32.31%
25,C[C@@H]1CN(C(=O)c2ccc(Br)cc2F)CC(C(N)=O)O1 (stereo partly drawn),57.34%
26,Cc1cc(N2CCCC(c3nncn3C3CC3)C2)ncn1 (stereo not drawn),-23.49%

row,SMILES,INHIBITION
1,Cc1ccc(CN2CCOCC2)cc1NC(=O)c1ccsc1,34.25%
2,O=S(=O)(c1c(Cl)nc2sccn12)N1CCCC2(CCNC2)C1 (stereo not drawn),12.83%
3,Cc1cccc(N2CCCC3(C2)CN(S(C)(=O)=O)CCO3)c1 (stereo not drawn),-51.66%
4,CC(C)(C)C(=O)N1CCC(n2nc(-c3ccco3)ccc2=O)CC1,17.8%
5,COCCNC(=O)[C@H]1C[C@@](CC(C)C)(C(=O)O)N(C)[C@H]1c1cccnc1,20.32%
6,COC(=O)c1cccn1C1CCN(C(=O)c2cn[nH]c2C)CC1,0.26%
7,CN1CCN(C(=O)c2ccc(=O)n(C)c2)c2ccccc21,51.19%
8,Cc1ncc2c(c1CNC(=O)C1(C)CC1)CCNC2,51.9%
9,CN(Cc1ccccc1)C1(C(=O)NC(CO)CO)Cc2ccccc2C1,31.35%
10,Cc1ccc(S(=O)(=O)Nc2ccc(-n3cccc3C(=O)O)c(C)c2)s1,-1.14%
11,O=C(CCN1CCc2ccccc21)N1C[C@@H](O)[C@H](N2CCCC2)C1,15.72%
12,CN(C)CCNC(=O)c1cc(-c2cnc(N(C)C)nc2)cn1CC1CC1,8.88%
13,Cc1ccc(C(=O)N2CCn3cc(CN(C)Cc4ccco4)nc3C2)o1,-40.76%
14,Cn1c(=O)[nH]c(=O)c2c1nc1n2CC(c2ccc(Cl)cc2)O1 (stereo not drawn),13.01%
15,Cc1nc(C2(O)CCCNCC2)sc1CCOc1ccccc1Cl (stereo not drawn),-16.62%
16,CC(C)C(O)CNC(=O)Nc1cccc(-c2nccs2)c1 (stereo not drawn),-2.23%
17,O=C(c1ccc2c(c1)OCO2)N1CCCC(n2ccnc2)C1 (stereo not drawn),-0.05%
18,CCC(C(=O)NCc1csc(N2CCOCC2)n1)n1cccn1 (stereo not drawn),17.78%
19,COCCN1CCC12CCN(c1ncccn1)C2 (stereo not drawn),30.96%
20,COCc1cc(N2CCc3onc(-c4cccc(OC)c4)c3C2)ncn1,5.28%
21,O=C(CCNC(=O)C1CCCC1)NCc1cccnc1-n1cncn1,-18.67%
22,CC(C)c1noc(C[S+]([O-])CC(=O)Nc2cc(F)ccc2F)n1 (stereo not drawn),12.35%
23,c1ccc(Cn2cc3c(n2)C(COCC2CC2)OCC3)nc1 (stereo not drawn),7.73%
24,Cc1occc1C(=O)N1CCC(C(O)c2ccc(Cl)cc2)CC1 (stereo not drawn),59.03%
25,CN(c1ccccc1)S(=O)(=O)c1cc2c(c(C(=O)O)c1)OCCO2,53.19%
26,CCCc1noc(CCC(=O)N2CCCC2c2ccc(OC)cc2)n1 (stereo not drawn),30.29%

row,SMILES,INHIBITION
1,O=C(NCCCc1nc(=O)[nH][nH]1)c1ccc(Cl)cn1,43.28%
2,CCc1cnc(C)nc1NCC(O)CN1CCCCCC1 (stereo not drawn),80.68%
3,CCc1[nH]n(C)c(=N)c1-c1ccc2c(c1)OCO2,37.53%
4,Cc1ccnn1CCC(=O)N1CCC(c2cnccn2)CC1,55.74%
5,Cc1ccc(N2C[C@H]3CCC[C@@H](CN4CCOCC4)[C@H]3C2)nn1,-7.49%
6,CN1CCCN(C(=O)c2cnc(Cc3c(Cl)cccc3Cl)nc2O)CC1,-116.99%
7,Cc1noc(C(C)N2CCN(c3ncnc4ccccc34)CC2)n1 (stereo not drawn),4.34%
8,CCc1cc(N(C)CCC(O)c2ccccc2)n2nccc2n1 (stereo not drawn),53.12%
9,Cc1nn(-c2ccccc2)c(C)c1CNC(=O)NC1CC(=O)N(C)C1 (stereo not drawn),62.39%
10,COC(=O)c1cccn1C1CCN(CCN2C(=O)CCC2=O)CC1,31.46%
11,CC(C)N(C)[C@@H]1CCN(c2ncccn2)[C@H]1Cc1ccncc1,11.9%
12,CCc1n[nH]c(C2CN(Cc3nnc(C4CCC4)o3)CCO2)n1 (stereo not drawn),-45.21%
13,O=C(NCc1cccnc1)N1CCC2(CC(=O)N(c3ccsc3)C2)C1 (stereo not drawn),13.92%
14,CCc1n[nH]c(C2CN(C(=O)c3cnc(C)nc3CC)CCO2)n1 (stereo not drawn),39.07%
15,COCCCn1ccnc1-c1cnc(OC)nc1,-26.85%
16,COCCc1noc(CN2CC(n3nc(C)cc3C)C2)n1,65.39%
17,CCOc1ccccc1CCNC(=O)NCC(O)c1cccs1 (stereo not drawn),-23.79%
18,CC(C)c1csc(NC(=O)NC2CCCN(c3cnn(C)c3)C2)n1 (stereo not drawn),-20.08%
19,Cc1cccc(C2(CNC(=O)c3ccnc(N(C)C)c3)CCOCC2)c1,-3.96%
20,CCCNC(=O)C1CCCN(Cc2csc(C(C)(C)C)n2)C1 (stereo not drawn),52.87%
21,Cc1cnc(CN2CCCC(c3nc4ccccc4n3C(C)C)C2)o1 (stereo not drawn),37.77%
22,O=C1N(Cc2ccc(F)c(F)c2)CCCC12CCN(C1CCCC1)C2 (stereo not drawn),23.18%
23,Cc1csc(C2CCCN(C(=O)c3cnn4ccc(C)nc34)C2)n1 (stereo not drawn),14.96%
24,O=C(N1CCOCC1)[C@@]12CCO[C@@H]1CCN(CC1CCCC1)C2,-55.42%
25,COCCN1CCC(c2cncc(-c3cccc(Cl)c3)n2)CC1,32.39%
26,CN1C(=O)[C@@H]2CC[C@H]1CN(C(=O)Nc1cccc3ccccc13)C2,-110.62%

row,SMILES,INHIBITION
1,COc1cc(N2CCC3(CCCN(C(=O)c4cnccn4)C3)C2)ncn1 (stereo not drawn),-42.01%
2,CC(=O)N1CCN(C(=O)Nc2ccccc2)CC2(CC(=O)N(C)C2)C1 (stereo not drawn),7.88%
3,CCC(CCN)n1ccc(C(F)(F)F)n1 (stereo not drawn),-31.71%
4,CCn1c(NCc2ccccn2)nc2c(C)nn(C)c2c1=O,50.9%
5,Cn1ccc(CN2CCC(CC(=O)NC3CCCC3)CC2)cc1=O,-17.37%
6,COCCn1ccnc1C1CCN(C(=O)c2cccc(COC)n2)CC1,-2.69%
7,CC(C)(O)CN1CCN(C(=O)c2cccn2Cc2ccccc2)CC1,-36.56%
8,Cc1cccc2nc(CN3CCCC3Cn3cccn3)cn12 (stereo not drawn),19.71%
9,COc1ccc2c(c1)C1(CCN(Cc3cnn(C)c3)CC1)N(C)CC2,21.14%
10,Cc1cc(C(=O)NCCC(=O)N2CCCc3ccccc32)no1,12.39%
11,CN(C)c1nccc(N2CCO[C@H]3CN(Cc4ccsc4)C[C@H]32)n1,-33.63%
12,CCc1nn(C)c2[nH]nc(NC(=O)c3cccnc3OCC(C)C)c12,5.94%
13,COc1ccnc(N2CCN(Cc3ncc(-c4ccccc4)o3)CC2)n1,-41.69%
14,Cc1ccc(CN(Cc2ccccn2)C(=O)[C@H]2CC[C@@H](N)C2)s1,26.74%
15,Cn1c2ccccc2c2ncn(CCN3CCOCC3)c(=O)c21,61.75%
16,CCCc1nnc(C(=O)N(C)Cc2cnc3ccccn23)o1,-2.89%
17,COc1ccc(C[C@@H]2CC[C@H](CN(C)C3CCN(C)CC3)O2)cc1,68.08%
18,O=C(Cc1ccsc1)N1CCN(CCOc2ccccc2)CC1,6.17%
19,COCCN1CCC2(CC1)CN(C(=O)c1ccccc1)CCO2,58.4%
20,c1sc(C2CCCCC2)nc1CN1CCn2c(nnc2C2CC2)C1,28.65%
21,CCS(=O)(=O)N(C)C1CCN(C(=O)c2cc(C)cc(C)c2)CC1,-37.02%
22,CCC(C)(C)n1nnnc1C(c1cccs1)N1CCc2ccccc2C1 (stereo not drawn),36.24%
23,COc1cccc2cc(CNC(=O)N3CCC(N4CCCC4)C3)oc12 (stereo not drawn),25.35%
24,OC(CN1CCOCC1)c1ccc(Br)cc1 (stereo not drawn),36.23%
25,Cc1ccoc1C(=O)NC1CCN(Cc2cccc3ccccc23)CC1,3.48%

# Source: ChEMBL document CHEMBL4513216, “Probing the Open Global Health Chemical Diversity Library for Multistage-Active Starting Points for Next-Generation Antimalarials” (ACS Infect Dis, 2020)
